Where a name gives a salt, the structure may show the parent alone.
Tests used:
[1] = system: U-2932; assay: growth inhibition by drug alone (1 - RLU/untreated control) (fraction); higher = stronger inhibition; conditions: 177Lu-lilotomab satetraxetan 0 ug/ml
Summary of the method: (§1)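 RIVA or U-2932 cells were left untreated or pretreated for 18 h with a radiolabelled anti-CD37 antibody conjugate (~600 MBq/mg) at 0.5 µg/ml for RIVA or 1 µg/ml for U-2932. The cells were then washed and seeded at 3,000 cells/well on plates pre-printed with the Selleck Cambridge Cancer Compound library, dosed at 10/100 nM for RIVA and 10/1,000 nM for U-2932. From day 3, RealTime-Glo luminescence was read daily after 1 h at 37°C. Growth inhibition was taken as one minus RLU over the mean of the untreated no-drug wells, of which there were 48 per plate.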

[2] = system: RIVA; assay: as above; conditions: 177Lu-lilotomab satetraxetan 0 ug/ml
Summary of the method: as §1

[3] = system: U-2932; assay: growth inhibition by drug plus 177Lu-lilotomab satetraxetan (1 - RLU/untreated control) (fraction); higher = stronger inhibition; conditions: 177Lu-lilotomab satetraxetan 1 ug/ml
Summary of the method: as §1

[4] = system: RIVA; assay: as above; conditions: 177Lu-lilotomab satetraxetan 0.5 ug/ml
Summary of the method: as §1

Structure (SMILES)	growth inhibition by drug alone ([1]; 10 nM, time (day): 3)	growth inhibition by drug alone ([1]; 10 nM, time (day): 4)	growth inhibition by drug alone ([1]; 10 nM, time (day): 5)	growth inhibition by drug alone ([1]; 10 nM, time (day): 6)	growth inhibition by drug alone ([1]; 1000 nM, time (day): 3)	growth inhibition by drug alone ([1]; 1000 nM, time (day): 4)	growth inhibition by drug alone ([1]; 1000 nM, time (day): 5)	growth inhibition by drug alone ([1]; 1000 nM, time (day): 6)	growth inhibition by drug alone ([2]; 10 nM, time (day): 3)	growth inhibition by drug alone ([2]; 10 nM, time (day): 4)	growth inhibition by drug alone ([2]; 10 nM, time (day): 5)	growth inhibition by drug alone ([2]; 10 nM, time (day): 6)	growth inhibition by drug alone ([2]; 100 nM, time (day): 3)	growth inhibition by drug alone ([2]; 100 nM, time (day): 4)	growth inhibition by drug alone ([2]; 100 nM, time (day): 5)	growth inhibition by drug alone ([2]; 100 nM, time (day): 6)	growth inhibition by drug plus 177Lu-lilotomab satetraxetan ([3]; 10 nM, time (day): 3)	growth inhibition by drug plus 177Lu-lilotomab satetraxetan ([3]; 10 nM, time (day): 4)	growth inhibition by drug plus 177Lu-lilotomab satetraxetan ([3]; 10 nM, time (day): 5)	growth inhibition by drug plus 177Lu-lilotomab satetraxetan ([3]; 10 nM, time (day): 6)	growth inhibition by drug plus 177Lu-lilotomab satetraxetan ([3]; 1000 nM, time (day): 3)	growth inhibition by drug plus 177Lu-lilotomab satetraxetan ([3]; 1000 nM, time (day): 4)	growth inhibition by drug plus 177Lu-lilotomab satetraxetan ([3]; 1000 nM, time (day): 5)	growth inhibition by drug plus 177Lu-lilotomab satetraxetan ([3]; 1000 nM, time (day): 6)	growth inhibition by drug plus 177Lu-lilotomab satetraxetan ([4]; 10 nM, time (day): 3)	growth inhibition by drug plus 177Lu-lilotomab satetraxetan ([4]; 10 nM, time (day): 4)	growth inhibition by drug plus 177Lu-lilotomab satetraxetan ([4]; 10 nM, time (day): 5)	growth inhibition by drug plus 177Lu-lilotomab satetraxetan ([4]; 10 nM, time (day): 6)	growth inhibition by drug plus 177Lu-lilotomab satetraxetan ([4]; 100 nM, time (day): 3)	growth inhibition by drug plus 177Lu-lilotomab satetraxetan ([4]; 100 nM, time (day): 4)	growth inhibition by drug plus 177Lu-lilotomab satetraxetan ([4]; 100 nM, time (day): 5)	growth inhibition by drug plus 177Lu-lilotomab satetraxetan ([4]; 100 nM, time (day): 6)
CC(C)(C#N)c1cc(Cn2cncn2)cc(C(C)(C)C#N)c1 [Anastrozole]	0.105	0.0583	0.0212	-0.021	0.0109	0.046	-0.0146	-0.259	0.0128	-0.01	-0.0521	-0.213	-0.0495	-0.0262	-0.0644	-0.17	0.0156	0.039	0.0695	0.0754	-0.103	0.0124	-0.0136	-0.0141	0.481	0.583	0.593	0.583	0.423	0.506	0.523	0.499
CCNC(=O)c1noc(-c2cc(C(C)C)c(O)cc2O)c1-c1ccc(CN2CCOCC2)cc1	0.0556	0.0532	-0.00948	0.11	0.942	0.972	0.981	0.982	0.0724	-0.0275	-0.068	-0.156	0.971	0.977	0.978	0.975	0.117	0.0968	0.0861	0.245	0.936	0.973	0.981	0.984	0.398	0.414	0.469	0.516	0.982	0.988	0.988	0.988
O=C(c1cc(Cc2n[nH]c(=O)c3ccccc23)ccc1F)N1CCN(C(=O)C2CC2)CC1 [Olaparib (AZD2281)]	0.0127	-0.023	-0.0205	0.0558	-0.0113	0.025	0.0248	0.0776	-0.144	-0.15	-0.137	-0.143	-0.228	-0.239	-0.25	-0.231	-0.0255	0.035	0.0896	0.188	0.0503	0.108	0.156	0.315	0.539	0.593	0.618	0.613	0.39	0.482	0.505	0.533
COC(=O)Nc1nc2cc(C(=O)c3cccs3)ccc2[nH]1 [Nocodazole]	0.162	0.111	0.0124	-0.0733	0.959	0.967	0.972	0.977	-0.0176	-0.0388	-0.162	-0.595	0.948	0.956	0.957	0.953	0.00977	0.0511	0.0524	0.13	0.971	0.978	0.982	0.984	0.402	0.532	0.541	0.547	0.956	0.968	0.974	0.979
Clc1ccc(Nc2nnc(Cc3ccncc3)c3ccccc23)cc1 [Vatalanib dihydrochloride (PTK787)]	0.0493	0.0329	-0.0325	-0.0722	0.00749	0.0478	-0.0105	-0.12	-0.0393	-0.0522	-0.084	-0.232	-0.0903	-0.0658	-0.0924	-0.165	-0.0142	0.0115	0.0124	0.0638	-0.0725	0.0231	-0.00359	-0.0503	0.334	0.509	0.527	0.534	0.328	0.442	0.439	0.426
OC[C@H]1O[C@@H](n2cnc3c2N=CNC[C@H]3O)C[C@@H]1O [Pentostatin]	0.1	0.0372	-0.116	-0.114	-0.0219	-0.074	-0.147	-0.0984	0.0173	-0.0212	-0.109	-0.624	-0.427	-0.321	-0.314	-0.387	-0.00817	0.056	0.0512	0.0351	0.0728	0.0721	0.118	0.207	0.472	0.557	0.557	0.555	0.399	0.488	0.5	0.513
COc1ccc(-c2oc3cc(OC)ccc3c2C(=O)c2ccc(C#N)cc2)cc1	0.084	0.0751	0.0436	-0.022	-0.0181	0.0261	-0.052	-0.253	-0.046	-0.0513	-0.124	-0.374	-0.0825	-0.0731	-0.0858	-0.201	-0.0286	-0.00458	0.0392	0.0337	-0.0968	0.0212	0.0134	0.0408	0.441	0.559	0.571	0.572	0.391	0.503	0.507	0.483
